# Reference: PubChem BioAssay AID2782 (National Center for Advancing Translational Sciences (NCATS), 2010)
# Results filed as inconclusive are left out. Entries that show only a call come without a potency. Active and inactive are the calls of the source. The call rests on the fitted dose curve; in most records, active means well fitted inhibition curve with a large enough effect in the polarisation, with a control signal flat (not every such curve was filed as active); inconclusive means small, poorly fitted or top-dose-only effect, or effect the other way, or a change in a side signal; inactive means no such curve, though single readings can be large or run the other way; the % refers to the polarisation.
# Assay: Confirmation of Inhibitors Targeting the Menin-MLL Interaction in MLL Related Leukemias: Competition With Texas Red Labeled MLL-derived Mutant Peptide
# Settings: fluorescence polarization, Texas Red MLL peptide displacement; series mostly up to 288 µM
# From the text: qHTS Assay for Inhibitors Targeting the Menin-MLL Interaction in MLL Related Leukemias
# NIH Chemical Genomics Center [NCGC]
# NIH Molecular Libraries Probe Centers Network [MLPCN]
# Assay Submitter (PI): Jolanta Grembecka, Tomasz Cierpicki, University of Virginia
# Translocations of the MLL (Mixed Lineage Leukemia) gene are frequently found in human leukemias affecting both children and adults. Fusion of MLL to one of more than 60 genes results in generation of oncogenic proteins upregulating Hox genes, which are vital to blood cell development. Patients harboring fusion of the MLL gene suffer from aggressive leukemias and respond poorly to available therapies. All of the oncogenic fusion proteins have a preserved N-terminal fragment of MLL that has been identified to interact with menin. It has been recently discovered that association with menin is critical to the leukemogenic activity of the MLL fusion oncoproteins. Selective targeting of the menin-MLL interaction could provide an attractive therapeutic approach to develop novel drugs for MLL-related leukemias. Small molecules blocking the menin-MLL interaction should reverse the oncogenic potential of MLL fusion proteins.
# We have developed and optimized a fluorescence polarization-based assay for the identification of Menin-MLL inhibitors. The assay was run employing two different MLL-derived peptides. The present assay uses a 12 amino acid peptide labeled with fluorescein at its N-terminus. This peptide consists of the menin high affinity binding motif from MLL and is potently bound by menin. Another peptide with a mutated sequence, labeled with Texas Red, was used in parallel as a less stringent screen for inhibitors.
# The present assay was run to confirm the activity of hits from the primary screen using the peptide with a mutated sequence, labeled with Texas Red.
# The Menin protein, the MLL-wild type (w.t.) derived peptide (N-terminal 12 amino acids), the MLL-derived peptide labeled with Texas Red and the MLL-w.t. peptide labeled with Fluorescein were kindly supplied by laboratory of Dr. Jolanta Grembecka, University of Virginia. All protein and peptide solutions were stored in single use aliquots at -80C. The Eu3+ Cyrptate-conjugated mouse monoclonal antibody anti-6 Histidine (Eu3+-AB) and the Streptavidin-XL665 conjugate (XL665) were purchased from Cisbio International (Bedford, MA). All antibody and XL665 conjugate solution stocks were stored in single use aliquots at -20C. The Buffer components for all assays were purchased from Sigma-Aldrich (St. Louis, MO) and Invitrogen (Carlsbad, CA).
# 1. FP reaction buffer: 50 mM Tris-HCl pH 7.5, 50 mM NaCl, 1mM DTT.
# Before use, 0.05% BSA is added.
# 2. Menin protein, MLL-w.t. labeled with fluorescein, MLL-mutant peptide labeled with texas red.
# Stored in singe use aliquots at -80C.
# 3. MLL-w.t. unlabeled peptide as positive control: 10 uM final in FP buffer.
# 1. Prepare Menin at 200 nM, MLL-w.t.-fluorescein at 25 nM, and MLL-mutant-texas red at 50 nM mixture in FP buffer.
# 2. Prepare Menin at 200 nM, MLL-w.t.-fluorescein at 25 nM, MLL-mutant-texas red at 50 nM, and 10 uM MLL-w.t. unlabeled mixture in FP buffer.
# 3. Prepare MLL-w.t.-fluorescein at 25 nM and MLL-mutant-texas red at 50 nM mixture in FP buffer.
# 3. Dispense 4 ul per well of reagent in step 1 in columns 2, 4 - 48 in a black 1536 well plate, dispense 4 ul per well of reagents from steps 2 and 3 in columns 1 and 3 respectively. Incubate plate at ambient for 15 minutes.
# 4. Transfer 23 nl per well of compound to plate and incubate at ambient for 1 hr.
# 5. Read fluorescence polarization for each label using the PerkinElmer Envision.
# Envision protocol for fluorescein: FITC FP Dual Enh Mirror, Excitation filter 480, Emission filter (1) P-pol 535, Emission filter (2) S-pol 535
# Envision protocol for texas red: FP Dual Enh Mirror, Excitation filter 555, Emission filter (1) P-pol 632, Emission filter (2) S-pol 632
# Potency means the concentration at half of the fitted maximal effect.
row,Structure (SMILES),Potency
1,Cc1cc(C(=O)NP(=O)(N2CCOCC2)N2CCOCC2)c(C)n1C1CC1,inactive
2,O=C(Nc1ccc2ccccc2c1)c1nn(C23CC4CC(CC(C4)C2)C3)cc1Br,inactive
3,COc1ccc(C(O)P(=O)(Oc2ccccc2)Oc2ccccc2)cc1 (centres undefined),inactive
4,O=C1NC(=O)C(=Cc2ccc3ccccc3c2)C(=O)N1,inactive
5,C[N+](C)(C)CC#CCN1CCCC1=O,inactive
6,CC[C@]12C=CCN3CC[C@@]4(c5ccc(OC)cc5N(C)[C@H]4[C@@](O)(C(=O)OC)[C@@H]1OC(C)=O)C32 (some centres undefined),inactive
7,CCOP(=O)(OCC)C(NC(=O)c1ccccc1C)C(Cl)(Cl)Cl (centres undefined),inactive
8,c1cc2cc(c1)C[n+]1ccc(c3ccccc31)NCc1ccc(cc1)CNc1cc[n+](c3ccccc13)C2,100 µM (active)
9,C[C@@H]1CC[C@@]2(NC1)O[C@H]1C[C@H]3[C@@H]4CC=C5C[C@@H](O)CC[C@]5(C)[C@H]4CC[C@]3(C)[C@H]1[C@@H]2C,inactive
10,O=C(O)CN1C(=O)CN=C(c2ccccn2)c2cc(Cl)ccc21,inactive
11,COc1cc(/C=N/n2cnnc2)ccc1OC(=O)N(C)C,inactive
12,CCCCCn1c(=O)c(C(=O)Nc2nc(CC(=O)OCC)cs2)c(O)c2ccccc21,inactive
13,OC12C3C4CC5C6C4C1C6C(C53)N2CCc1cccc(F)c1 (centres undefined),inactive
14,CCCCn1c(=O)c(C(=O)Nc2ccsc2C(=O)OC)c(O)c2ccccc21,14.2 µM (active)
